Bioassay records from PubChem BioAssay.
TSG101-PTAP inh = qHTS Assay for Iinhibitors of HIV-1 Budding by Blocking the Interaction of PTAP/TSG101; Tumor susceptibility gene 101 protein (Homo sapiens), Q99816; Fluorescence polarization, FITC-PTAP peptide / Tsg101 binding; Potency, µM (titrated, usually from 115 µM), for the others: top-dose activity change, negative = inhibition, actives largely listed as inhibitors; 340,000 tested, under 10 active; AID 493005, 2010; active means well fitted inhibition curve with a large enough effect in the main read-out, with a control signal flat, not every such curve was filed as active; inconclusive means small, poorly fitted or top-dose-only effect, or effect the other way, or a change in a side signal; inactive means no such curve, though single readings can be large or run the other way; further: potency means the concentration at half of the fitted maximal effect; % of control where 0% means no effect
Target sequence (Q99816 whole entry, looked up): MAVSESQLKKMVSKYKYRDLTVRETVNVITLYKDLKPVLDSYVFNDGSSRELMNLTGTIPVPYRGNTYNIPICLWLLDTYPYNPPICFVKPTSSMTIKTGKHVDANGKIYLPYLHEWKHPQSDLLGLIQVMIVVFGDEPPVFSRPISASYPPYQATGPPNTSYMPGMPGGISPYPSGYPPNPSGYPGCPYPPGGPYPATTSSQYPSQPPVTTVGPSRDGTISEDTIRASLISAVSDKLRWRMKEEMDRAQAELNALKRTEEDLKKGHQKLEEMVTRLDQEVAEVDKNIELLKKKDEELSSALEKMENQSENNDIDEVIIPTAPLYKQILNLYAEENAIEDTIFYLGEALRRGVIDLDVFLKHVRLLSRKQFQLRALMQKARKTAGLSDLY
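Compounds were pin-transferred onto Tsg101 binding domain (10 uM final) in HEPES pH 7.5 buffer, then FITC-PTAP peptide was added at 50 nM final. After 20 min at RT, polarization reported peptide displacement across a qHTS concentration series.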
VDR inh = Inhibitors of the vitamin D receptor (VDR): qHTS. Potency, µM, without a hit: max response, negative = inhibition, actives largely listed as inhibitors. VDR-SRC2-3 peptide fluorescence polarization, 2 h. actives 0.93% (n = 400,000); further: potency means the concentration at half of the fitted maximal effect; on the % scale 0 is the no-effect control and ±100 the full control effect
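After 23 nl compound addition and a short centrifugation, plates sat for 2 hours at ambient temperature; polarization of fluorescence then indicated loss of VDR binding to peptide SRC2-3.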
TSHR antag = Antagonists of the Thyroid Stimulating Hormone Receptor: HTS campaign; activity change, negative = inhibition, % at 11.5 µM; actives 0.2% (n = 330,000); TSHR-expressing cells, TSH-stimulated cAMP HTRF, 2 h; active compounds read low; Thyrotropin receptor (Homo sapiens), P16473;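 active means activity change below a set negative limit, meaning inhibition stronger than a set level, cut at about -70% in these data; inconclusive means activity change between two set negative limits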; further: on the % scale 0 is the no-effect control and ±100 the full control effect
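Competitive HTRF cAMP read-out (cryptate anti-cAMP antibody, cAMP-d2; 30 min, room temperature) in freshly harvested TSHR cells. Compounds added before TSH at EC80 (4nM final), followed by 2 hours' incubation at 37 deg C.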
PLK1 PBD inh = qHTS for Inhibitors of PLK1-PDB (polo-like kinase 1 - polo-box domain): Primary Screen; Potency, µM, without a hit: max response, negative = inhibition, most hits filed as inhibitors; Plk1 PBD binding of FITC phosphopeptide, fluorescence polarization; Serine/threonine-protein kinase PLK1 (Homo sapiens), P53350; actives 2.8% (n = 360,000); further: potency means the concentration at half of the fitted maximal effect; series mostly up to about 57 µM; on the % scale 0 is the no-effect control and ±100 the full control effect; nearly all actives have a fitted effect of over 65% in size
uPA surface inh = qHTS for Inhibitors of Cell Surface uPA Generation. cell surface uPA generation assay, qHTS. Potency, µM (series often up to 38.3 µM), inactives show top-dose activity change, negative = inhibition, hits mostly inhibitors. actives 0.31% (n = 330,000). AID 540303, 2011; active means well fitted inhibition curve with a large enough effect; inconclusive means small, poorly fitted or top-dose-only effect; inactive means no such curve, though single readings can be large or run the other way; tested in mouse RAW 264.7 cells; further: potency means the concentration at half of the fitted maximal effect; on the % scale 0 is the no-effect control and ±100 the full control effect; nearly all actives have a fitted effect of over 55% in size
Active calls of the source: *; u = inconclusive; x = not tested or not shown; ! = not confirmed by another sample. Shown are actives, neighbours in structure and some others; about 3.1% of the full set was active somewhere. Unless noted, the call rests on the fitted dose curve; in most records, active means well fitted curve in the direction sought with a large enough effect; inconclusive means small, poorly fitted or top-dose-only effect, or another doubt; inactive means no such curve, though single readings can be large; an effect the other way counts as inactive or inconclusive.

SMILES	TSG101-PTAP inh	VDR inh	TSHR antag	PLK1 PBD inh	uPA surface inh
N#Cc1ccc(OCC(=O)N2CCN(C(=O)c3ccco3)CC2)cc1	-4%	-10%	16	-1%	17%
Cn1ncc2c(O/N=C(\N)c3ccc(C(F)(F)F)cc3)ncnc21	-9%	-6%	-18	-1%	2.8µM*
Cc1cc(C)c(S(=O)(=O)ON2C(=O)c3ccccc3C2=O)cc1C	-1%	32µM*	25	5.3µM*	-4%
CCOC(=O)C(CC)Sc1ccc2nnc(-c3ccc(F)cc3)n2n1 (centres undefined)	x	-7%	x	x	x
COc1ccc(C(=O)NCc2cc(C)nc3ccccc23)cc1	1%	1%	-10	u	7.1µM*
O=C(OCC(=O)N1CCN(c2ccccc2)CC1)c1cccc([N+](=O)[O-])c1	-1%	-4%	-3	-7%	4%
Nc1nc(-c2nn(Cc3ccccc3F)c3ncccc23)ncc1C1CC1	x	-14%	x	x	x
CC(C)C[C@@H](CNCC(=O)[C@H](CC(C)C)NC(=O)c1[nH]cnc1C(=O)N[C@H](CN)CC(C)C)NC(=O)c1nc[nH]c1C(=O)N[C@@H](CC(=O)O)C(=O)O	2%	u	x	-13%	2%
CN1CCN(CCCOc2ccc(-c3ccccc3)cc2)CC1	-3%	-19%	17	21µM*	0%
Cc1ccc(/C=C(\C#N)c2nc(-c3cc4c(ccc5ccccc54)oc3=O)cs2)cc1	x	-5%	x	x	x
COCCNc1nnc(SCC(=O)NNC(=O)c2ccccc2)s1	-5%	-10%	-2	27µM*	10%
CC1CCCCC1NC(=O)CSc1nncn1N (centres undefined)	-1%	-7%	5	21µM*	1%
CCOC(=O)N/N=C/C=C/c1ccccc1[N+](=O)[O-]	0%	-24%	-2	21µM*	1%
O=C(Cn1ncc2c([nH]c3ccccc32)c1=O)NCC1CCN(Cc2ccc(F)cc2)CC1	-1%	8%	-138*	3%	6%
O/C(=C\c1nc2ccccc2nc1/C=C(\O)c1ccccc1)c1ccccc1	-8%	79µM*	-17	u	-4%
O=C(CSc1ncnc2ccccc12)N1CCNC1=O	-1%	3%	-9	-14%	u
CSc1ccc(NC(=O)C2(C)CCN2C(=O)c2cc(C)n(C)n2)cc1 (centres undefined)	x	x	x	-5%	x
CCOc1ccc(NC(=O)N2CCN3CCCCC3C2)cc1 (centres undefined)	x	-2%	x	x	x
O=C(NCCCN1CCCCC1)c1cc(Sc2ccc(Cl)cc2)nc2ccccc12	x	3%	x	x	x
CN(C)C(=O)c1ccc(-c2nccc(-n3ccnc3)n2)cc1	x	2%	x	x	x
Cc1ccccc1/C=N/n1c(-c2ccccn2)n[nH]c1=S	-4%	0%	-6	-17%	-2%
CCN(CC)S(=O)(=O)c1ccc2c(c1)N(CC(=O)NCCc1ccc(OC)c(OC)c1)C(=O)CO2	x	14%	x	x	x
CC1SCC(=O)N(CC(=O)Nc2ccc3c(c2)OCCO3)C1=O (centres undefined)	-2%	12%	2	2%	2%
Cc1c(C)n(CC(O)CSc2ccccc2)c2ccccc12 (centres undefined)	x	x	x	2.4µM*	x
CCOc1ccccc1NC(=O)C(Sc1ccccc1)c1ccccc1 (centres undefined)	-2%	-19%	1	21µM*	-2%
SMILES	TSG101-PTAP inh	VDR inh	TSHR antag	PLK1 PBD inh	uPA surface inh
O=C1C(Cc2ccccc2)Nc2ncnc(N3CCOCC3)c2N1Cc1ccc(Cl)cc1 (centres undefined)	-3%	-11%	2	27µM*!	-6%
O=c1ccsc2ccccc12	-2%	-7%	x	-10%	-2%
O=C(NCC1CC1)c1ccc2c3n(nc2c1)-c1ccccc1CO3	-2%	4%	-7	-6%	1.4µM*
Cc1cc(C)n(CCc2nc(-c3ccco3)cs2)n1	-3%	u	-3	16µM*	x
COc1ccc(NC(=O)C(C)(C)Oc2ccc(Cl)cc2)cn1	-6%	9%	13	0%	-1%
CCCCN(C)C(=O)c1sc(=O)n(Cc2c(C)noc2C)c1C	x	x	x	5%	x
CC(C)/C=C(/C(=O)c1ccc(Cl)cc1Cl)n1cncn1	1%	u	-6	-26%	u
